Data published in PubChem BioAssay (Tox21).
Results filed as inconclusive are left out. Values without a mark were called inactive. The source made the active and inactive calls. Calls follow the shape of the dose curve; as a rule, active = well fitted activation curve with a large enough effect in the signal ratio in the repeat runs (not every such curve was filed as active); inconclusive = weak or mixed curves, or effect the other way; inactive = no such curve, though single readings can be large or run the other way; the % refers to the signal ratio.

target: Peroxisome proliferator-activated receptor gamma (Homo sapiens) (UniProt P37231); assay: qHTS assay to identify small molecule agonists of the peroxisome proliferator-activated receptor gamma (PPARg) signaling pathway (AID 743094); settings: HEK293H PPARg-UAS-bla, beta-lactamase FRET ratio, 17 h; series mostly up to 57 µM; activation: at the top concentration
Description: U.S. Tox21 Program National Center for Advancing Translational Sciences [NCATS] NIH Chemical Genomics Center [NCGC] U.S. Environmental Protection Agency [EPA] National Institutes of Environmental Health Sciences [NIEHS] National Toxicology Program [NTP] U.S. Food and Drug Administration [FDA] Tox21 Assay Overview: The peroxisome proliferator-activated receptors (PPARs) are lipid-activated transcription factors of the nuclear receptor superfamily with three distinct subtypes namely PPAR alpha, PPAR delta (also called PPAR beta) and PPAR gamma (PPARg). All these subtypes heterodimerize with Retinoid X receptor (RXR) and these heterodimers regulate transcription of various genes. PPAR-gamma receptor (glitazone receptor) is involved in the regulation of glucose and lipid metabolism. To identify the compounds that activate PPAR-gamma signaling, GeneBLAzer PPAR gamma UAS-bla HEK293H cell line (Invitrogen, Carlsbad, CA, USA) containing a beta-lactamase reporter gene under control of the control of an upstream activator sequence (UAS) stably integrated into HEK293H cells was used to screen Tox21 compound library.
Tox21 Assay Protocol Summary: PPARg-bla cells were dispensed at 3000 cells/6uL/well in 1536-well black wall/clear bottom plates using a Multidrop Combi (Thermo Fisher Scientific, Waltham, MA) dispenser. After the assay plates were incubated at 37C and 5% CO2 for 5 h, 23 nL of compounds dissolved in DMSO, positive controls or DMSO only was transferred to the assay plate by a Pintool station (Kalypsys, San Diego, CA). The assay plates were incubated at 37C for 17 h. After 1 uL of LiveBLAzerTM B/G FRET substrate was added using a Bioraptr Flying Reagent Dispenser (FRD) workstation (Beckman Coulter, Indianapolis, IN, USA), the plates were incubated at room temperature for 1 h, and fluorescence intensity was measured by an Envision plate reader (PerkinElmer, Shelton, CT).
% is scaled to controls: 0 for no effect and ±100 for the full control effect.

Chain of Peroxisome proliferator-activated receptor gamma (Homo sapiens) (P37231 whole entry, looked up): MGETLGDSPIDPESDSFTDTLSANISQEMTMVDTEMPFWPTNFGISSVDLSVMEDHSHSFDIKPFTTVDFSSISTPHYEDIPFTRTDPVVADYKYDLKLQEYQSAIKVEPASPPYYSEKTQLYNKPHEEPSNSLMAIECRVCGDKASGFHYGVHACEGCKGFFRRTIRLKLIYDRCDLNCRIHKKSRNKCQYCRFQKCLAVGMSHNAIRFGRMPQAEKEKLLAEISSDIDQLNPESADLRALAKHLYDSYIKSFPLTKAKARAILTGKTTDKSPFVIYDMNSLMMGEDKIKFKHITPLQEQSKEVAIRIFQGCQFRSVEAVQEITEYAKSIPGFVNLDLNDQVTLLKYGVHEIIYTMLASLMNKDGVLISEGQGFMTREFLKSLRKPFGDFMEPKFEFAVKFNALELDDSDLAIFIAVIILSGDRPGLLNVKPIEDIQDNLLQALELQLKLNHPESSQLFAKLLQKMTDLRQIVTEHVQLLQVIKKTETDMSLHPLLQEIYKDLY

| Structure (SMILES) | activation | Potency |
| --- | --- | --- |
| CCCCCCCCCCCC[N+](C)(C)CC(=O)[O-] | -0.0086% | – |
| COC(OC)(C(=O)c1ccccc1)c1ccccc1 | -1.17% | – |
| CCCCCCCCCOC(C)=O | -2.15% | – |
| CCCCCCCCSCCO | -4.22% | – |
| CCN(Cc1cccc(S(=O)(=O)O)c1)c1ccc(C(=C2C=CC(=[N+](CC)Cc3cccc(S(=O)(=O)[O-])c3)C=C2)c2ccccc2)cc1 | -9.45% | – |
| COc1cc2c(N3CCN(C(=O)Nc4ccc(OC(C)C)cc4)CC3)ncnc2cc1OCCCN1CCCCC1 | -3.18% | – |
| CCCOC(=O)c1ccc(N)cc1 | -8.23% | – |
| CC(N)CN (stereo not given) | 0.516% [at 78.9 µM] | – |
| Cc1ccc(S)cc1 | -0.0963% | – |
| CCOC(=O)c1ccccc1OC | 2.42% | – |
| O=C(O)c1cccnc1C(=O)O | 2.47% | – |
| O=C(O)c1ccc(CO)o1 | -3.03% [at 78.9 µM] | – |
| CCCCCCCCCCCC(=O)[O][Sn]([CH2]CCC)([CH2]CCC)[O]C(=O)CCCCCCCCCCC | 5.34% | – |
| CCC(Cc1ccccc1)(C(=O)c1ccc(N2CCOCC2)cc1)N(C)C (stereo not given) | 4.92% | – |
| CNC(=O)N(c1ccccc1)c1ccccc1 | -2.08% [at 78.9 µM] | – |
| Nc1nccs1 | – | inactive |
| CCOC(=O)/C=C/C(=O)O | 4.79% | – |
| Cc1occc1C(=O)Nc1ccc(C(=O)N2CCC(F)(F)/C(=C\C(=O)N3CCC(N4CCCCC4)CC3)c3ccccc32)cc1 | -8.23% [at 26.2 µM] | – |
| CN(C)C(=O)Nc1ccc(Oc2ccc(Cl)cc2)cc1 | -5.26% | – |
| Nc1ccc(S(=O)(=O)O)cc1 | -7.6% [at 78.9 µM] | – |

| Structure (SMILES) | activation | Potency |
| --- | --- | --- |
| O=[N+]([O-])c1cccc(S(=O)(=O)NCCNS(=O)(=O)c2cccc([N+](=O)[O-])c2)c1 | 0.166% | – |
| OCCSc1ccccc1 | 0.602% | – |
| CC1=NN(c2ccc(C(=O)O)cc2)C(=O)C1 | -6.29% | – |
| O=C(CS)OCCOC(=O)CS | 2.37% | – |
| Cc1ccccc1N1C(=O)c2cc(S(N)(=O)=O)c(Cl)cc2NC1C (stereo not given) | – | inactive |
| N#C/C(=C1\SCC(c2ccccc2Cl)S1)n1ccnc1 (stereo not given) | 3.17% | – |
| C/C=C/C=C/CCCCCCCO | -4.84% | – |
| CCOC(=N)CC(=O)OCC | 4.59% | – |
| NC(=O)Nc1ccc(Cl)cc1 | -6.32% | – |
| O=C1OCCN1/N=C/c1ccc([N+](=O)[O-])o1 | 3.45% | – |
| O=C(c1ccc(O)cc1)c1ccc(Cl)cc1 | -2.83% [at 78.9 µM] | – |
| NC(=O)Cn1c(=O)cc(CCN2CCN(c3nccc4sccc34)CC2)c2ccc(F)cc21 | -7.76% | – |
| O=C(Nc1ccc([N+](=O)[O-])cc1)Nc1ccc([N+](=O)[O-])cc1 | -0.374% | – |
| ON(Cc1ccccc1)Cc1ccccc1 | -0.034% | – |
| CCCC1C(CC)=CC(CC)=CN1c1ccccc1 (stereo not given) | 1.91% | – |
| CCn1cc(C(=O)O)c(=O)c2cc(F)c(N3CCNCC3)nc21 | -1.14% [at 26.2 µM] | – |
| C[Si]1(C)O[Si](C)(C)O[Si](C)(C)O1 | -9.51% | – |
| O=S1OCCO1 | -1.4% [at 78.9 µM] | – |
| CC(CCO)CCc1ccccc1 (stereo not given) | 0.391% | – |
| [O]=[Bi] | -4.02% [at 7.08 µM] | – |
